The text below walks through data of the antibiotic and cytotoxicity screens of Wong et al. (2023).

Screen size: about 39,000 compounds; about 1,500 (3.8%) were called active. The full list was thinned out, with actives kept by preference.

The experiment has as its system HSkMC (human skeletal muscle cells). Briefly: cytotoxicity call (relative viability < 0.9). The following applies: 10 µM.
Consider `C[C@H]1CN([C@@H](C)CO)C(=O)Cc2cc(NS(=O)(=O)c3ccccc3)ccc2O[C@@H]1CN(C)Cc1ccc(Cl)c(Cl)c1`, for which the cytotoxicity call was “inactive”.

As to `NC(=O)c1ccco1`, the cytotoxicity call is “inactive”. Next, `NC[C@](O)(c1cccs1)C1CC1`: “inactive”; `COc1ccc2c3c(n(c2c1)C)[C@H](CO)N(C[C@]13CCN(CC1)C(=O)c1cnccn1)C(=O)c1cnccn1`: “inactive”; `Cc1ccc(S(=O)(=O)N(C)C[C@@H]2Oc3ccc(NC(=O)Nc4ccc(C(F)(F)F)cc4)cc3C(=O)N([C@H](C)CO)C[C@@H]2C)cc1`: “inactive”.

With `C[C@H]1CN([C@@H](C)CO)C(=O)c2cccc(NC(=O)Nc3ccc(C(F)(F)F)cc3)c2O[C@@H]1CN(C)C(=O)Nc1ccccc1`, the cytotoxicity call is “inactive”. For the molecule `C[C@H]1CN([C@@H](C)CO)C(=O)Cc2cc(NS(=O)(=O)c3cccs3)ccc2O[C@@H]1CN(C)Cc1ccc(Oc2ccccc2)cc1`, the cytotoxicity call was “inactive”. Next, `C[C@H](CO)N1C[C@H](C)[C@@H](CN(C)Cc2ccc(Cl)c(Cl)c2)OCCCC[C@H](C)Oc2ccc(NC(=O)Nc3ccc(C(F)(F)F)cc3)cc2C1=O`: “active”; `C[C@@H]1CN([C@@H](C)CO)C(=O)c2cc(NC(=O)Nc3ccccc3)ccc2O[C@@H]1CN(C)Cc1ccc(C(F)(F)F)cc1`: “inactive”; `Cc1ccc(S(=O)(=O)N(C)C[C@@H]2Oc3ccc(NC(=O)Nc4ccc(C(F)(F)F)cc4)cc3CC(=O)N([C@H](C)CO)C[C@H]2C)cc1`: “inactive”. For `C[C@H](CO)N1C[C@H](C)[C@H](CN(C)C(=O)Nc2ccccc2)Oc2ccc(NC(=O)Nc3ccc(C(F)(F)F)cc3)cc2C1=O`, the cytotoxicity call is “active”. As to `C[C@@H]1CCCCO[C@H](CN(C)C(=O)Nc2ccc(C(F)(F)F)cc2)[C@@H](C)CN([C@@H](C)CO)C(=O)c2cc(NC(=O)CCC(F)(F)F)ccc2O1`, the cytotoxicity call is “inactive”. Next, `CC(C)=CCc1c2c(c3occ(-c4ccc(O)cc4)c(=O)c3c1O)C=CC(C)(C)O2`: “inactive”.

For `C[C@@H]1CN([C@H](C)CO)S(=O)(=O)c2ccc(C3=CCCC3)cc2O[C@H]1CN(C)S(=O)(=O)c1ccc(F)cc1`, the cytotoxicity call is “inactive”.

Turning to `COc1cccc(CNC(=O)c2cc3c(c(-c4cccc(-c5cccc(C#N)c5)c4)n2)[C@@H](CCO)N([S@](=O)C(C)(C)C)C3)c1`, the cytotoxicity call was “inactive”. Regarding `C[C@H]1CN([C@@H](C)CO)C(=O)Cc2cc(NC(=O)Nc3ccccc3)ccc2O[C@H]1CN(C)Cc1ccc(Oc2ccccc2)cc1`, the cytotoxicity call was “active”. The result for `O=C(O)c1cn(C2CC2)c2cc(N3CCC(O)(COc4ccc(N5C[C@H](CO)OC5=O)cc4F)CC3)c(F)cc2c1=O` reads “inactive”. The result for `C[C@@H]1CCCCO[C@@H](CN(C)S(=O)(=O)c2cccs2)[C@H](C)CN([C@H](C)CO)C(=O)c2cc(NC(=O)Nc3cccc4ccccc34)ccc2O1` reads “inactive”; that for `O=C(CCCCC(=O)N/N=C/c1cc(I)cc(I)c1O)NO`, “inactive”; that for `C[C@H]1CN([C@@H](C)CO)C(=O)c2cccc(NC(=O)Nc3ccc(F)cc3)c2O[C@@H]1CN(C)Cc1ccc(C(F)(F)F)cc1`, “active”. On to `COc1cccc(S(=O)(=O)N(C)C[C@@H]2OCc3cn(nn3)CCCC(=O)N([C@H](C)CO)C[C@@H]2C)c1`, for which the cytotoxicity call was “inactive”.

Consider `C[C@H]1CCCCO[C@H](CN(C)C(=O)Nc2ccc(F)cc2)[C@@H](C)CN([C@@H](C)CO)C(=O)c2cc(NS(=O)(=O)c3ccc(F)cc3)ccc2O1`, for which the cytotoxicity call was “inactive”.

Regarding `COc1ccccc1C#Cc1cnc2c(c1)C(=O)N([C@@H](C)CO)C[C@@H](C)[C@@H](CN(C)S(=O)(=O)c1cn(C)cn1)O2`, the cytotoxicity call was “inactive”. Next, `C[C@H](CO)N1C[C@H](C)[C@H](CN(C)Cc2ccc(C(F)(F)F)cc2)OCCCC[C@H](C)Oc2ccc(NC(=O)Nc3ccc4c(c3)OCO4)cc2C1=O`: “inactive”. `CC(C)c1c(O)ccc2c1CCC1C(C)(C)C(=O)CCC21C` (centres undefined): the cytotoxicity call was “inactive”.

Regarding `COc1ccc(CN(C)C[C@H]2Oc3ccc(NC(=O)C4CC4)cc3CC(=O)N([C@@H](C)CO)C[C@@H]2C)cc1`, the cytotoxicity call is “inactive”.

In the case of `C[C@@H]1CN([C@H](C)CO)C(=O)Cc2cc(NC(=O)Nc3ccc(C(F)(F)F)cc3)ccc2O[C@@H]1CN(C)Cc1ccc(Oc2ccccc2)cc1`, the cytotoxicity call is “active”. For `O=C(C[C@H]1CC[C@H]2[C@@H](COC[C@@H](O)CN2S(=O)(=O)c2ccc(Oc3ccccc3)cc2)O1)NC1CCC1`, the cytotoxicity call was “inactive”. On to `C[C@@H]1CCCCO[C@H](CN(C)Cc2ccc(C(F)(F)F)cc2)[C@H](C)CN([C@@H](C)CO)C(=O)c2cc(NC(=O)CCC(F)(F)F)ccc2O1`, for which the cytotoxicity call was “inactive”. Next, `COc1ccc([Si](C)(C)[C@H]2[C@H](CC(=O)N3Cc4ccccc4C[C@H]3CO)O[C@@]3(C(=O)N(C)c4c(Br)cc(C)cc43)[C@@H]2C)cc1`: “active”; `O=C(O)C[C@](O)(Cc1ccc(O)cc1)C(=O)O`: “inactive”. Next, `CCCCCCCCNC[C@@H](O)[C@H](O)[C@@H](O)[C@@H](O)CO`: “inactive”; `C[C@@H]1CN([C@@H](C)CO)C(=O)Cc2cc(NC(=O)Cn3cnnn3)ccc2O[C@@H]1CN(C)Cc1ccc(C(F)(F)F)cc1`: “inactive”; `Cc1ccccc1[C@@H](c1ncccc1C)N(C)C(=O)C1CCN(CCOc2ccc3ccccc3c2)CC1`: “inactive”.

For the molecule `O=C(/C=C/c1ccc(O)c(O)c1)O[C@H]1[C@H](O)C[C@](OC(=O)/C=C/c2ccc(O)c(O)c2)(C(=O)O)C[C@H]1O`, the cytotoxicity call was “inactive”.

With `C[C@@H]1CN([C@H](C)CO)C(=O)c2cccc(NC(=O)Nc3ccccc3)c2O[C@H]1CN(C)Cc1ccc(-c2ccccc2)cc1`, the cytotoxicity call was “active”. Next, `Cc1ccc(S(=O)(=O)N(C)C[C@@H]2Oc3ccc(NC(=O)Cn4cnnn4)cc3CC(=O)N([C@@H](C)CO)C[C@H]2C)cc1`: “inactive”; `CC(C)NC(=O)Nc1ccc2c(c1)C(=O)N([C@@H](C)CO)C[C@@H](C)[C@@H](CN(C)S(=O)(=O)c1cccs1)O2`: “inactive”.

As for `C[C@H]1CN([C@@H](C)CO)C(=O)c2cccc(NS(=O)(=O)c3ccc(F)cc3)c2O[C@@H]1CN(C)C(=O)Nc1cccc2ccccc12`, the cytotoxicity call is “inactive”. Consider `COc1ccc2c3c([nH]c2c1)[C@H](CO)N(C[C@]13CCN(CC1)CC1CCCCC1)C(=O)Nc1cccc(c1)F`, for which the cytotoxicity call is “active”.

For the molecule `COC[C@@H]1CN(C(=O)[C@H]2CCCN2C)N1`, the cytotoxicity call was “inactive”.

Regarding `C[C@@H]1CN([C@H](C)CO)C(=O)c2cccc(NC(=O)Nc3ccccc3)c2O[C@H]1CN(C)Cc1ccc(Cl)c(Cl)c1`, the cytotoxicity call was “inactive”.

In the case of `C[C@@H]1CCCCO[C@H](CN(C)CC2CC2)[C@H](C)CN([C@@H](C)CO)C(=O)c2cc(NC(=O)Nc3cccc4ccccc34)ccc2O1`, the cytotoxicity call is “inactive”.

With `Cc1noc(C)c1S(=O)(=O)Nc1ccc2c(c1)C(=O)N([C@H](C)CO)C[C@H](C)[C@@H](CN(C)S(C)(=O)=O)OCCCC[C@H](C)O2`, the cytotoxicity call is “inactive”. Regarding `C[C@H](CO)N1C[C@H](C)[C@@H](CN(C)Cc2ccc(C(=O)Nc3ccccc3N)cc2)Oc2ccc(NC(=O)CCN3CCOCC3)cc2CC1=O`, the cytotoxicity call is “inactive”.

`CC(C)NC(=O)N(C)C[C@H]1Oc2ccc(NC(=O)CCCN(C)C)cc2C(=O)N([C@H](C)CO)C[C@@H]1C`: the cytotoxicity call is “inactive”. For the molecule `C[C@H](CO)N1C[C@H](C)[C@@H](CN(C)Cc2ccc(C(F)(F)F)cc2)Oc2ccc(NC(=O)Nc3ccc4c(c3)OCO4)cc2C1=O`, the cytotoxicity call was “inactive”. The result for `C[C@H]1CN([C@@H](C)CO)C(=O)c2cccc(NS(=O)(=O)c3cn(C)cn3)c2O[C@@H]1CN(C)C(=O)NC1CCCCC1` reads “inactive”. The result for `C[C@@H]1CN([C@@H](C)CO)C(=O)Cc2cc(NC(=O)Nc3cccc4ccccc34)ccc2O[C@@H]1CN(C)C(=O)Nc1cccc2ccccc12` reads “inactive”; that for `O=C(C[C@@H]1C[C@@H]2c3cc(NC(=O)c4ccc5c(c4)OCO5)ccc3O[C@@H]2[C@@H](CO)O1)NCc1ccc(Oc2ccccc2)cc1`, “active”; that for `COc1cc(O)c2c(=O)cc(C)oc2c1CC=C(C)C`, “inactive”.

For `C[C@@H]1CN([C@@H](C)CO)C(=O)Cc2cc(NC(=O)Cn3cnnn3)ccc2O[C@H]1CN(C)S(=O)(=O)c1cn(C)cn1`, the cytotoxicity call is “inactive”. Next, `COCCCN1C(=O)[C@@]2(Cc3ccccc31)c1ccccc1C(=O)N(Cc1ccccc1)[C@H]2c1ccc(CO)cc1`: “inactive”; `C[C@@H]1CN([C@H](C)CO)C(=O)c2cc(NC(=O)c3ccncc3)ccc2O[C@@H](C)CCCCO[C@@H]1CN(C)S(=O)(=O)c1ccc(Cl)cc1`: “inactive”. Take `CO[C@H]1CN(C)C(=O)c2cc(NS(=O)(=O)CC(F)(F)F)ccc2OC[C@@H](C)N(Cc2ccccn2)C[C@H]1C`: the cytotoxicity call is “inactive”.

`CC(C)NC(=O)Nc1ccc2c(c1)CC(=O)N([C@@H](C)CO)C[C@@H](C)[C@@H](CN(C)S(=O)(=O)c1cn(C)cn1)O2`: the cytotoxicity call was “inactive”. Next, `Cc1ccc(F)cc1NC(=O)[C@@H](C)N`: “inactive”. Next, `NCc1cccc(-c2ccccc2)c1`: “inactive”; `C[C@H](CO)N1C[C@H](C)[C@H](CN(C)C(=O)Nc2cccc3ccccc23)Oc2ncc(C#Cc3ccc(F)cc3)cc2C1=O`: “inactive”.
